Targets with a hit are over-represented here; the source holds about 8,800 in all. About 0.5% of all pairs of compound and target were hits.
Columns and labels:
Experiment in all cases: log2 fold change, soluble protein after heating vs DMSO (PISA); higher = thermal stabilisation; K562 lysate, 10 uM; active = over 0.2 and 3.5 SD of the protein, either way, in both replicates (recomputed)
vemurafenib = compound: CCCS(=O)(=O)Nc1ccc(F)c(C(=O)c2c[nH]c3ncc(-c4ccc(Cl)cc4)cc23)c1F [vemurafenib]
Outline: (§1)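 Pellets of K562 cells were dounce-homogenised in PBS pH 7.4 with 1 mM MgCl2, and the crude extract was held at 1 mg/mL protein for a 30 min treatment with 10 μM compound. Aliquots were heated for 3 min over 48°C-58°C and pooled before NP-40 was added to 0.5% at 4°C. The supernatant from 21,000xg for 90 min was quantified by TMTpro 16plex LC-MS/MS with channel sums equalised. Values are reported from duplicates as log-two fold change in thermal stability relative to solvent controls.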

[1] = compound: CCCS(=O)(=O)Nc1ccc(F)c(C(=O)c2c[nH]c3ncc(Cl)cc23)c1F
Outline: as §1

barasertib = compound: CCN(CCCOc1ccc2c(Nc3cc(CC(=O)Nc4cccc(F)c4)[nH]n3)ncnc2c1)CCOP(=O)(O)O [barasertib]
Outline: as §1

[2] = compound: CC[C@@H]1C(=O)N(C)c2cnc(Nc3ccc(C(=O)NC4CCN(C)CC4)cc3OC)nc2N1C1CCCC1
Outline: as §1

volasertib = compound: CC[C@@H]1C(=O)N(C)c2cnc(Nc3ccc(C(=O)N[C@H]4CC[C@H](N5CCN(CC6CC6)CC5)CC4)cc3OC)nc2N1C(C)C [volasertib]
Outline: as §1

[3] = compound: CCn1c(C(=O)N(C2CC2)C2CC2)cc2c3c(ncn3C)c(Nc3cc(C)n(C)n3)nc21
Outline: as §1

[4] = compound: CCn1cc(-c2ccnc3[nH]c(-c4cccc(CN(C)C)c4)cc23)c(-c2ccc(NC(=O)N(C)C)cc2)n1
Outline: as §1

[5] = compound: CN1CCC(CNc2ccc3ncc(-c4cccc(OC(F)(F)F)c4)n3n2)CC1
Outline: as §1

saracatinib = compound: CN1CCN(CCOc2cc(OC3CCOCC3)c3c(Nc4c(Cl)ccc5c4OCO5)ncnc3c2)CC1 [saracatinib]
Outline: as §1

sotrastaurin = compound: CN1CCN(c2nc(C3=C(c4c[nH]c5ccccc45)C(=O)NC3=O)c3ccccc3n2)CC1 [sotrastaurin]
Outline: as §1

Measured: log2 fold change

ZNF451 (UniProt Q9Y4E5)
Sequence of UniProt Q9Y4E5 (Q9Y4E5 whole entry, looked up): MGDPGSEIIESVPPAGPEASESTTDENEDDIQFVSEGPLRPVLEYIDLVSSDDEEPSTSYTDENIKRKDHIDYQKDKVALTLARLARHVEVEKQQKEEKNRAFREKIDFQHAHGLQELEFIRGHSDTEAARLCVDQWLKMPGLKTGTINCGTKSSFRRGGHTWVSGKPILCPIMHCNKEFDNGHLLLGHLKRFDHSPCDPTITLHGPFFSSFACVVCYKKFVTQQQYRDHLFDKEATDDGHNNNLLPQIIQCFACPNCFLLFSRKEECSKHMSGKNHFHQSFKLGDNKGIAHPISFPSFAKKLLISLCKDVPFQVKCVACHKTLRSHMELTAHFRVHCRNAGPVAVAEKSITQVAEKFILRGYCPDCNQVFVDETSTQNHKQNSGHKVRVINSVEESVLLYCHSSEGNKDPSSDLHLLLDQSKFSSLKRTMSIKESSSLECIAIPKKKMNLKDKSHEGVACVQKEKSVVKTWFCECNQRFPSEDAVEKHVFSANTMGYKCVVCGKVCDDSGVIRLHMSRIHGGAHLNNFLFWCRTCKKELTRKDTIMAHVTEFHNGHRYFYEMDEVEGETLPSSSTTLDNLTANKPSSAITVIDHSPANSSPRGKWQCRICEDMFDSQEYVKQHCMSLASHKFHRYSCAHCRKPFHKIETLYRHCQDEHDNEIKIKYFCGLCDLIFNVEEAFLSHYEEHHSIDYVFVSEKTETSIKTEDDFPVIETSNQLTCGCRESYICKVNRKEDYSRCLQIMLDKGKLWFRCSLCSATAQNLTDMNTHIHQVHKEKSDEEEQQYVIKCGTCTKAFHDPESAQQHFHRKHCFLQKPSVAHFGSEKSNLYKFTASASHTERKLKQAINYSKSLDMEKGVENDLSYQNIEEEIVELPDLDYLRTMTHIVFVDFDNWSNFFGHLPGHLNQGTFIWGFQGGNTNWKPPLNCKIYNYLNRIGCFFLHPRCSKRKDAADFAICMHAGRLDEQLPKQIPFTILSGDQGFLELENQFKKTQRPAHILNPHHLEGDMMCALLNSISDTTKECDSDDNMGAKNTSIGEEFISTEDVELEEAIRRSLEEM
inactive: vemurafenib -0.013 | [1] 0.02 | barasertib 0.019 | [2] 0.066 | volasertib -0.063 | [3] -0.022 | [4] -0.047 | [5] -0.048 | saracatinib 0.039 | sotrastaurin 0.002

ZC3HC1 (UniProt Q86WB0)
Sequence of UniProt Q86WB0 (Q86WB0 whole entry, looked up): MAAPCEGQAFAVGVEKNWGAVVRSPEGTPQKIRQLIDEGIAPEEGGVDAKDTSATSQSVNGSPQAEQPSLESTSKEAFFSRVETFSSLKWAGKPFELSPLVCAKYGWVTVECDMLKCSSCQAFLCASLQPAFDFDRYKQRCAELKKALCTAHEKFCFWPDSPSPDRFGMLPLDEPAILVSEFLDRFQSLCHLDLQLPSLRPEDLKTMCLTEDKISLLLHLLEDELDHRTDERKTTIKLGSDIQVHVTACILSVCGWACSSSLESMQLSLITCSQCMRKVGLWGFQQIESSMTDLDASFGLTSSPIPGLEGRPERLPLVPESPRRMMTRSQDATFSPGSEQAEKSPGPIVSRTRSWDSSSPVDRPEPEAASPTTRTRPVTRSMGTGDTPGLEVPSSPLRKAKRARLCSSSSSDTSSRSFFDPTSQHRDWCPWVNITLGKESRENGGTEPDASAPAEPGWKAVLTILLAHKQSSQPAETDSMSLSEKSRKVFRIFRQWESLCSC
active: [4] 0.253
inactive: vemurafenib -0.006 | [1] 0.027 | barasertib -0.029 | [2] -0.036 | volasertib 0.015 | [3] 0.008 | [5] -0.075 | saracatinib -0.03 | sotrastaurin -0.022

WIPI2 (UniProt Q9Y4P8)
inactive: vemurafenib -0.028 | [1] 0.012 | barasertib -0.06 | [2] -0.073 | volasertib -0.022 | [3] 0.002 | [4] -0.108 | [5] 0.09 | saracatinib 0.01 | sotrastaurin -0.002

YLPM1 (UniProt P49750)
inactive: vemurafenib 0.062 | [1] 0.005 | barasertib 0.032 | [2] 0.069 | volasertib -0.019 | [3] -0.018 | [4] 0.165 | [5] -0.085 | saracatinib 0.033 | sotrastaurin 0.012

UXT isoform 2 (UniProt Q9UBK9)
Sequence of UniProt Q9UBK9 (Q9UBK9 whole entry, looked up): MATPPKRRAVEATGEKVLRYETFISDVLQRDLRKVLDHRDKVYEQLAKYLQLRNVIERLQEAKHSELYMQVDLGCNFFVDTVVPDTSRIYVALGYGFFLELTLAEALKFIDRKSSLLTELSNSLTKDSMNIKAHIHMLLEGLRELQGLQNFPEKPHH
inactive: vemurafenib -0.023 | [1] 0 | barasertib 0.056 | volasertib -0.004 | [3] -0.088 | [4] -0.05 | [5] 0.032 | saracatinib 0.053 | sotrastaurin 0.001
active: [2] 0.321

VRK2 (UniProt Q86Y07)
Sequence of UniProt Q86Y07 (Q86Y07 whole entry, looked up): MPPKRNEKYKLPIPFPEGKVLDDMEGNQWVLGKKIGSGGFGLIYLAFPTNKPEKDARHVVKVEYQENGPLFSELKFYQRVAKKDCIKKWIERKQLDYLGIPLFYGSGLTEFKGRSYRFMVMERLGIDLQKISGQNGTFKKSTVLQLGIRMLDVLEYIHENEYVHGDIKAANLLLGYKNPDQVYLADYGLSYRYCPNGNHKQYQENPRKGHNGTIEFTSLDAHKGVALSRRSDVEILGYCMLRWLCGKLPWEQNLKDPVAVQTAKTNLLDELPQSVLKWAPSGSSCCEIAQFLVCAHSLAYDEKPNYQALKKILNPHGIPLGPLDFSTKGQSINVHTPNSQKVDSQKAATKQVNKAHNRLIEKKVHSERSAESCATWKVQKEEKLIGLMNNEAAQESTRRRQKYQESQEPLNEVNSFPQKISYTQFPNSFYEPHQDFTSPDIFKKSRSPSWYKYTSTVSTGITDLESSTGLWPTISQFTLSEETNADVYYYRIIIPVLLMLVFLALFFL
inactive: vemurafenib 0.113 | [1] 0.148 | barasertib 0.048 | [2] -0.032 | volasertib -0.008 | [3] 0.01 | [4] -0.104 | [5] 0.182 | saracatinib -0.022 | sotrastaurin 0.151

WDCP (UniProt Q9H6R7)
Sequence of UniProt Q9H6R7 (Q9H6R7 whole entry, looked up): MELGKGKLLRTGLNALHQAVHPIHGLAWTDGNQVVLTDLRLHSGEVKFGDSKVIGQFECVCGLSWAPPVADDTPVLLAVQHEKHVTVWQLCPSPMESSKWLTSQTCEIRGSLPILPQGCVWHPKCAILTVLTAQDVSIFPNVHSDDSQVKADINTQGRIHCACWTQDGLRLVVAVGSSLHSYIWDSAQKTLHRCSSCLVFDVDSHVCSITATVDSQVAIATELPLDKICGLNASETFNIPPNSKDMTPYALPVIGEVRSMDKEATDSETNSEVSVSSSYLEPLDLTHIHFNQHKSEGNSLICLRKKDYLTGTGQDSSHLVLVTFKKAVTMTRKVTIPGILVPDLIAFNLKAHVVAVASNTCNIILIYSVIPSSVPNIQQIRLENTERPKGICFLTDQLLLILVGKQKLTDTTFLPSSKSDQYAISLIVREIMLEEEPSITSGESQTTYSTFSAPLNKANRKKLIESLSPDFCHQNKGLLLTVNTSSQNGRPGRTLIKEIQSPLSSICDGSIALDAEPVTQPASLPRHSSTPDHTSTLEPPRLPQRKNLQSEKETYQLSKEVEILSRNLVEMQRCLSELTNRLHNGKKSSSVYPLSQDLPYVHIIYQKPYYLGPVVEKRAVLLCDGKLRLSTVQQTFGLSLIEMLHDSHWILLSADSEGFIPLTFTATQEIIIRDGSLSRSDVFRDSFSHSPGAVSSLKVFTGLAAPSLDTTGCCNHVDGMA
inactive: vemurafenib -0.004 | [1] 0.033 | barasertib 0.032 | [2] 0.031 | volasertib -0.019 | [3] -0.04 | [4] 0.003 | [5] 0.01 | saracatinib -0.011 | sotrastaurin 0.039

YWHAQ (UniProt P27348)
Sequence of UniProt P27348 (P27348 whole entry, looked up): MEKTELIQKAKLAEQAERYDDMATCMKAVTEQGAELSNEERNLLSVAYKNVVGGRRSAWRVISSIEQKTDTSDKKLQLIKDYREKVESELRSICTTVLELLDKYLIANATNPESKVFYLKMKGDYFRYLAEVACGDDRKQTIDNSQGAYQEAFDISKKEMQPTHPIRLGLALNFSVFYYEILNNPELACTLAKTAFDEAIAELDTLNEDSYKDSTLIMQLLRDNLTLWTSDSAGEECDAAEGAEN
active: [4] 0.625
inactive: vemurafenib -0.029 | [1] 0.009 | barasertib -0.023 | [2] 0.025 | volasertib 0.023 | [3] -0.003 | [5] -0.092 | saracatinib -0.012 | sotrastaurin -0.047

WDR20 isoform 7 (UniProt Q8TBZ3)
inactive: vemurafenib 0.047 | [1] 0 | barasertib 0.087 | [2] 0.054 | volasertib -0.039 | [3] -0.017 | [4] 0.039 | [5] -0.039 | saracatinib 0.065 | sotrastaurin -0.036

WDR41 (UniProt Q9HAD4)
inactive: vemurafenib -0.018 | [1] 0.036 | barasertib -0.07 | [2] 0.089 | volasertib 0.005 | [3] 0.053 | [4] -0.032 | [5] 0.053 | saracatinib 0.017 | sotrastaurin 0.043

ZC3H11A (UniProt O75152)
Sequence of UniProt O75152 (O75152 whole entry, looked up): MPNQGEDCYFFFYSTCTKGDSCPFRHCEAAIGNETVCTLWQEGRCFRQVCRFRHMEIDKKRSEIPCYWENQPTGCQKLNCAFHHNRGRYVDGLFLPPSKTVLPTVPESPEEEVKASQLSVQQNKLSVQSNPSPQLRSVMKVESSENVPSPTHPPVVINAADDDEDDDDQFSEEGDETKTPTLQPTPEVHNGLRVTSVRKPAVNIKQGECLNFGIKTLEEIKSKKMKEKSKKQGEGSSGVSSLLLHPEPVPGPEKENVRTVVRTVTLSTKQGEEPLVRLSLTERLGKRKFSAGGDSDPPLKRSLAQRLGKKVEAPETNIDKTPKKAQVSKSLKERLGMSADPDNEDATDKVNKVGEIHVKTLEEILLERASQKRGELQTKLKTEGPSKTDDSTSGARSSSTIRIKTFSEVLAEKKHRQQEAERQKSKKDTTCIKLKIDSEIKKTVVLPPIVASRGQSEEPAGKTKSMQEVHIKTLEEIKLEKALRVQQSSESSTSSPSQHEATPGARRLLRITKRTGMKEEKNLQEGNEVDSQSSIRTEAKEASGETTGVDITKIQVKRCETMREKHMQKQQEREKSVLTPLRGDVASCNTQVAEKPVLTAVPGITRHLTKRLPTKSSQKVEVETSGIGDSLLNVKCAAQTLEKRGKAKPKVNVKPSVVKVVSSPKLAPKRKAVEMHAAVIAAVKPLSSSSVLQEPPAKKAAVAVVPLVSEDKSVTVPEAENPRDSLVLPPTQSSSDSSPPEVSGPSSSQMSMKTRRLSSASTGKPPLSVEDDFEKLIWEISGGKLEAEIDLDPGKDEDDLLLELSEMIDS
inactive: vemurafenib 0.104 | [1] 0.084 | barasertib 0.055 | [2] 0.03 | volasertib -0.022 | [3] 0 | [4] 0.283 | [5] -0.182 | saracatinib -0.016 | sotrastaurin 0.013

VPS18 (UniProt Q9P253)
Sequence of UniProt Q9P253 (Q9P253 whole entry, looked up): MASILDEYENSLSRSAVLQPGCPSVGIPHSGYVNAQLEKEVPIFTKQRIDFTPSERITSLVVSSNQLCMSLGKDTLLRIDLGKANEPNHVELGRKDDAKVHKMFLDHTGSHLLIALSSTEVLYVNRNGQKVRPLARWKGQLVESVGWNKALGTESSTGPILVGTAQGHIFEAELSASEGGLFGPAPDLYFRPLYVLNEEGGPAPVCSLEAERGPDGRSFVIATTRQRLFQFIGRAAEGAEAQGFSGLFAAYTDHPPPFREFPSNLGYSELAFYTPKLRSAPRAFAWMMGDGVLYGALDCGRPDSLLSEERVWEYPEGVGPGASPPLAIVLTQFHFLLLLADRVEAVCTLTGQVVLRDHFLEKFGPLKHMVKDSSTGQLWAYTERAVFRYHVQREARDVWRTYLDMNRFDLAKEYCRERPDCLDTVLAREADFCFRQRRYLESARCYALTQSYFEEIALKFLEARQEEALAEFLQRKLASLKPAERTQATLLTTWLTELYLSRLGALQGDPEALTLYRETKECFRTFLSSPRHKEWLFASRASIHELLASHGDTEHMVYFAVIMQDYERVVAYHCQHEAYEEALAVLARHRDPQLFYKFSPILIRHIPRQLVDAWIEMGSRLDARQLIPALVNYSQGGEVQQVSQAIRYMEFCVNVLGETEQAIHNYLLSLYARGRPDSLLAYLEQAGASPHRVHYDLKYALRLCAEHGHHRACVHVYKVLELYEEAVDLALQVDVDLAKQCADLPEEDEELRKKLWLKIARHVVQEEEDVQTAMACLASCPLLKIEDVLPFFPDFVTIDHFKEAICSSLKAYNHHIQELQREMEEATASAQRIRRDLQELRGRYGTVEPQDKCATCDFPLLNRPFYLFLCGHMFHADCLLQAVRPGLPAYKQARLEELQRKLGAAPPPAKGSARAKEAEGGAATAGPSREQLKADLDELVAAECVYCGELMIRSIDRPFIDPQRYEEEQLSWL
inactive: vemurafenib 0.037 | [1] 0.014 | barasertib 0 | [2] 0 | volasertib -0.083 | [3] 0.046 | [4] -0.048 | [5] -0.04 | saracatinib -0.012 | sotrastaurin 0.02
